Reference: PubChem BioAssay (NCI)
Compounds without any hit were thinned out: in the full panel of roughly 83,000, 20% have a hit.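 Step 1: grow cells in 96-well plates. Step 2: add test compound at a single concentration. Step 3: incubate 48 h. Step 4: record percent growth.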 Values without a mark were called inactive. Calls of active or inactive are those of the source. The calls were made as follows: active = growth percent below 10; inactive = the rest.

The compounds below were run on RPMI-8226 leukemia (assay: NCI-60 one-dose screen, 48 h (100 = growth as untreated, 0 = no growth, -100 = all killed)). Details: 10 µM unless noted.

| Compound | growth |
| --- | --- |
| CCC(c1ccccc1)C(CC)c1ccc(O)c(O)c1 (configuration not stated) | 102% |
| CN1CCN(c2ccc3nc(-c4ccc5nc(-c6ccc(OCCC(C)(C)C)cc6)[nH]c5c4)[nH]c3c2)CC1 | -50.1% (active) |
| NC(N)=Nc1ccc(S(=O)(=O)O)cc1 | 101% |
| O=C(/C=C/c1cc2ccccc2[nH]c1=O)/C=C/c1cc2ccccc2[nH]c1=O | -16.8% (active) |
| Nc1ccc(Nc2nccc(-c3ccc4ccccc4c3)n2)cc1 | 29.7% |
| C=C1CCC2C3(C)COC(c4ccc(OC)cc4Br)OC3CCC2(C)C1/C=C/C1=CCOC1=O (configuration not stated) | 7.47% (active) |
| CCC(=O)Oc1ccc(/C(=C(\C)c2ccccc2)c2ccc(OCCN(CC)CC)cc2)cc1 | 68.2% |
| CC(=O)/C(=C/c1cccc(Cl)c1)C(=O)c1ccccc1 | 16.8% |
| NS(=O)(=O)c1ccc(-n2ncc3c(=O)[nH]c(CN4CCN(c5cc6c(cc5F)c(=O)c(C(=O)O)cn6C5CC5)CC4)nc32)cc1 | 105% |
| COc1ccc(-c2nn(-c3ccccc3)cc2/C=C2\SC(=O)NC2=O)cc1 | 78.7% |
| O=C(COc1cccc(/C=C2/Oc3ccccc3C2=O)c1)Nc1nccs1 | -53.2% (active) |
| CN1CCN(Cc2ccc(NC(=O)c3[nH]ncc3Nc3ncnc4sccc34)cc2)CC1 | -4.38% (active) |
| CC1=N/C(=C\c2cccc(Br)c2)C(=O)O1 | 108% |
| COc1cc(C(=O)/C=C/c2c(C)n([O-])c3ccc(C)cc3[n+]2=O)cc(OC)c1OC | -17.3% (active) |
| CCN(CC)CC#CCOC(=O)[C@]1(C)CCC[C@@]2(C)[C@H]1CC(C=O)=C1C=C(C(C)C)CC[C@@H]12 | 27.8% |
| C=C1CCC2C3(C)COC(c4ccccc4Br)OC3CCC2(C)C1C/C=C1/C(=O)OCC1OC(C)=O (configuration not stated) | -47% (active) |
| CCOC(=O)C(=Cc1ccccc1F)C(=O)OCC | 93.1% |
| Cn1c2ccccc2c2c3c(c4c5ccccc5n(CCCCCC#N)c4c21)C(=O)N(O)C3=O | 0.134% (active) |
| CC(=O)C1=C(O)C=C2Oc3c(C(=O)/C=C/c4c(Cl)cccc4Cl)c(O)c(C)c(O)c3[C@]2(C)C1=O | -17.7% (active) |

| Compound | growth |
| --- | --- |
| Oc1ccc(Nc2nccc(-c3ccc4ccccc4c3)n2)cc1 | 18.3% |
| COc1ccc(C(=O)/C=C/c2cc3ccccc3[nH]c2=O)cc1 | 15.3% |
| C[C@@]1(N2C(=O)OC[C@@H]2c2ccccc2)C(=O)N([C@H](CC(=O)N2CCC(N3CCCCC3)CC2)C(=O)NCc2cccc(C(F)(F)F)c2)[C@@H]1/C=C/c1ccccc1 | 37.1% |
| CCOC(=O)c1cnc2ccc(Br)cc2c1Nc1cccc(S(=O)(=O)NC)c1 | 110% |
| CCN1CCN(Cc2ccc(NC(=O)Nc3nc4ccc(Oc5ccnc(C(=O)NC)c5)cc4s3)cc2C(F)(F)F)CC1 | -22.9% (active) |
| O=c1c2c3c(sc2n2c(CCl)nnc2n1Cc1ccccc1)CCCC3 | -38.8% (active) |
| COC(=O)[C@H](C(C)C)n1c(=O)c2cc(OC)c(OC)cc2c2cnc3[nH]ccc3c21 | 55% |
| CC(=O)Oc1ccc(Nc2c3ccccc3nc3ccccc23)cc1 | -16.2% (active) |
| COc1cc(NCCCCN=C(N)NC(N)=NC(C)C)c2ncccc2c1 | 17.5% |
| CCN(CC)C12CCCCC1(C)C(C#N)(C#N)C(C#N)=C(N)O2 (configuration not stated) | 125% |
| O=C(CNC1C2CC3CC(C2)CC1C3)Sc1nnc2sc3ccccc3n12 (configuration not stated) | 97.3% |
| COc1ccc(-c2c3c(nc4n[nH]c(-c5ccc(Cl)cc5)c24)-c2ccccc2C(=O)C3=O)cc1 | -11.4% (active) |
| O=C1c2cc3c(cc2-c2c1c1cc(Cl)c(Cl)cc1c(=O)n2CCCn1ccnc1)OCO3 | -0.183% (active) |
| CC1(C)CC(=O)C(c2c(-c3ccccc3)[nH]c3[nH]c(=S)[nH]c(=O)c23)=C(O)C1 | 101% |
| O=C(/C=C/c1cccc(Br)c1)c1ccccc1 | 23.6% |
| O=C(CO[N+](=O)[O-])Nc1ccc(C(=O)/C=C/c2ccc(Cl)cc2)cc1 | -14.2% (active) |
| CN(C)c1ccc(/C=C\C2=[N+](C)c3ccccc3C2(C)C)cc1 | 66.5% |
| COc1ccc(CCN2CC=Cn3c2nc2ccccc2c3=O)cc1 | 21.4% |
